Source: PubChem BioAssay
Calls of active or inactive are those of the source.

Legend:
[1] = test system: Human papillomavirus type 1a protein E7 (residues 44-93); test: HPV1a E7 fragment binders on microarrays, primary screen, biochemical, small-molecule microarray, residues 44-93, 635 nm fluorescence (AID 1108); conditions: small-molecule microarray binding, fluorescence 635 nm; higher = more signal;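 also: E7 fragment applied at 1 µg/mL in TBST for 1 h at 4 C; score combines spot fluorescence with its signal to noise ratio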
[2] = modulators of HCV replicon luciferase signal, primary screen, HCV replication inhibitor project, Huh7 cells, luciferase reporter (AID 1109); conditions: 48 h, higher = more signal;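 also: huh7 hepatoma cells harbouring a luciferase neomycin HCV replicon reporter; luciferase luminescence as measure of HCV replicon replication; test concentration not given here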
[3] = target: Left-right determination factor 2 (Homo sapiens) (UniProt O00292); test: LEFTY2 binders on small-molecule microarrays, primary screen, biochemical, small-molecule microarray, 635 nm fluorescence scan (AID 1110); conditions: LEFTY2 binding, higher = more signal
Left-right determination factor 2 (Homo sapiens), sequence (O00292 whole entry, looked up): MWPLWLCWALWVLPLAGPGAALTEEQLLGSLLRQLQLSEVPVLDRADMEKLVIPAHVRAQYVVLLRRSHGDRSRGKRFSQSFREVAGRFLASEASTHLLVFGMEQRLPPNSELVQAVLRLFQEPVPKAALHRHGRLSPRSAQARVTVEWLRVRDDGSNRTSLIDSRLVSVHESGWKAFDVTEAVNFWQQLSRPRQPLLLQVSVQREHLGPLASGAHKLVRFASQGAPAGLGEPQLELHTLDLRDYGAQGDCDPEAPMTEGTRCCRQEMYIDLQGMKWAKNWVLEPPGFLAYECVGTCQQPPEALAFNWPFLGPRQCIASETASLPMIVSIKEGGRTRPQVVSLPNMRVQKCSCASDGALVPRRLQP

[4] = target: Calmodulin-1 (Homo sapiens) (UniProt P0DP23); test: CALM1 binders on microarrays, EGTA buffer, profiling panel, biochemical, small-molecule microarray, Cy5-labelled CALM1 (AID 1111); conditions: Cy5-CALM1 binding fluorescence, higher = more signal;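 also: labelled calmodulin applied in Tris saline Tween buffer holding calcium plus EGTA and DTT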
[5] = target: Calmodulin-1 (Homo sapiens) (UniProt P0DP23); test: calcium-bound CALM1 binders on microarrays, profiling panel, artefact control for SMM control-protein annotation, biochemical, small-molecule microarray, Cy5-labelled CALM1, plus calcium (AID 1112); conditions: Cy5-CALM1 binding fluorescence, higher = more signal;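 also: score merges spot fluorescence with signal to noise from triplicate slides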
[6] = small-molecule microarray binders of probe aWnt5a, primary screen, biochemical, biotinylated probe, 635/667 nm fluorescence (AID 1113); conditions: higher = more signal;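 also: score merges 667 nm fluorescence intensity with signal-to-noise per printed feature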
[7] = small-molecule microarray binders of probe aShh, primary screen, biochemical, biotinylated probe, 635/667 nm fluorescence (AID 1114); conditions: higher = more signal;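 also: probe is biotin-labelled aShh protein from a stem cell growth factor screen; measures binding of labelled protein to compounds printed on the slide; score merges feature fluorescence at 667 nm with signal-to-noise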
[8] = small-molecule microarray binders of probe aNog, primary screen, biochemical, biotinylated probe, 635/667 nm fluorescence (AID 1115); conditions: higher = more signal;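 also: probe is biotinylated aNog protein used at 0.15 µg/mL for 1 h at 4 C; z-score combines 667 nm fluorescence of each spot with its signal to noise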
[9] = target: Torsin-1A-interacting protein 1 (Homo sapiens) (UniProt Q5JTV8); test: LAP1 binders from COS7 cell lysate, primary screen, small-molecule microarray, 635/667 nm fluorescence (AID 1116); conditions: COS7-hLAP1 lysate binding, 635 nm fluorescence, higher = more signal
Torsin-1A-interacting protein 1 (Homo sapiens), sequence (Q5JTV8 whole entry, looked up): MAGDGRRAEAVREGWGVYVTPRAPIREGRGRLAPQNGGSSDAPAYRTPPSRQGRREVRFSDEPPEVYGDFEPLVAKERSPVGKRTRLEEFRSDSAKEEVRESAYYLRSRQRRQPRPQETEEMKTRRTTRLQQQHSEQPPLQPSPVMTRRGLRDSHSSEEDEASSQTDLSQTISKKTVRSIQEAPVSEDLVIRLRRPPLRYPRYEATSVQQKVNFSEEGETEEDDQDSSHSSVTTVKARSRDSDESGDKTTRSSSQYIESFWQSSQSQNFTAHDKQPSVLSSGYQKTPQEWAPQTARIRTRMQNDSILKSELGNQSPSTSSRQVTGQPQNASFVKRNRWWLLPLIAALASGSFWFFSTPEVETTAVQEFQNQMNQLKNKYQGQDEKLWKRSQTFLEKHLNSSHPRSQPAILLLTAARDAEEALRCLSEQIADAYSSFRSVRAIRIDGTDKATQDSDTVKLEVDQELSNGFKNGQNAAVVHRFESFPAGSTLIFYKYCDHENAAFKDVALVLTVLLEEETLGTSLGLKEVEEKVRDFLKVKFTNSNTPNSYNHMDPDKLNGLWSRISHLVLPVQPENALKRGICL

[10] = target: Alpha-bungarotoxin (Bungarus multicinctus) (UniProt P60615); test: alpha-bungarotoxin binders on microarray, profiling panel, artefact control for SMM control protein annotation, biochemical, small-molecule microarray, Alexa647 label, 635/667 nm fluorescence (AID 1117); conditions: alpha-BTX-A647 binding fluorescence, higher = more signal
Alpha-bungarotoxin (Bungarus multicinctus), sequence (P60615 whole entry, looked up): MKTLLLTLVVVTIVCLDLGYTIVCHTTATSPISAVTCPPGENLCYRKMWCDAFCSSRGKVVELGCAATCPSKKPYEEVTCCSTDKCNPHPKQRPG

Albumin (Bos taurus) = Albumin (Bos taurus) (UniProt P02769); test: bovine serum albumin binders on microarray, profiling panel, artefact control for SMM control protein annotation, biochemical, small-molecule microarray, Alexa647 label, 635/667 nm fluorescence (AID 1118); conditions: BSA-A647 binding, fluorescence 635 nm, higher = more signal;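 also: score merges 667 nm emission intensity and signal-to-noise per printed compound spot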
Albumin (Bos taurus), sequence (P02769 whole entry, looked up): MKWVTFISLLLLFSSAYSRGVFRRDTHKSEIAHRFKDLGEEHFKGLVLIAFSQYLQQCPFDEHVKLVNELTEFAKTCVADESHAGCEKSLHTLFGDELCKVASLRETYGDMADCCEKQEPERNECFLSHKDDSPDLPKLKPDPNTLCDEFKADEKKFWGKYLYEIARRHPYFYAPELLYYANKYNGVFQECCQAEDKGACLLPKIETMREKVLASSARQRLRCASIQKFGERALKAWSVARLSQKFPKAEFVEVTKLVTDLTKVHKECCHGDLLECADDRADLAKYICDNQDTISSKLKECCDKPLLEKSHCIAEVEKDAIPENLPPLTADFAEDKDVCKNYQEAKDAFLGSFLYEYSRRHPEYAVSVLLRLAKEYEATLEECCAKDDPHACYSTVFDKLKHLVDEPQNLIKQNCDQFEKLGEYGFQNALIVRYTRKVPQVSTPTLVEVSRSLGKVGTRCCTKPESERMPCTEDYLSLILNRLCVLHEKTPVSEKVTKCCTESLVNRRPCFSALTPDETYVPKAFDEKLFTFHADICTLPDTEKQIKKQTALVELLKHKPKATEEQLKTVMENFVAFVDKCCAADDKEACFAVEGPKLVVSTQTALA

[11] = small-molecule microarray binders of probe aXIP, primary screen, biochemical, NeuroSMM set, 635/667 nm fluorescence (AID 1119); conditions: higher = more signal, called active from +8 up or from −8 down;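 also: probe is the protein aXip251-270 applied at 1 µg/mL to compound-printed slides; binding of probe to printed compounds measured as 667 nm fluorescence plus signal to noise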
[12] = small-molecule binders of probe aNOTCH3, primary screen, biochemical, small-molecule microarray, 635/667 nm fluorescence (AID 1120); conditions: higher = more signal;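 also: probe is a biotin-tagged antibody raised against NOTCH3 rather than NOTCH3 protein; score merges spot fluorescence near 667 nm with spot signal to noise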
[13] = small-molecule binders of probe aNOTCH2, primary screen, biochemical, small-molecule microarray, 635/667 nm fluorescence (AID 1121); conditions: higher = more signal;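 also: score merges feature fluorescence read at 667 nm with its signal to noise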
[14] = target: Carbonic anhydrase 2 (Homo sapiens) (UniProt P00918); test: CAII small-molecule binders, profiling panel, biochemical, small-molecule microarray, Alexa647-labelled CAII (AID 1122); conditions: CAII-A647 binding fluorescence, higher = more signal
[15] = COS7 lysate on small-molecule microarray, probe aHis, 635 nm (AID 1123); conditions: COS7 cell lysate, fluorescence, higher = more signal;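 also: z-score combines 667nm fluorescence intensity with signal-to-noise per printed compound spot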
[16] = compound binding in COS7 lysate, probe aLAP1, primary screen, cell lysate, small-molecule microarray (AID 1124); conditions: probe aLAP1, fluorescence, higher = more signal;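 also: lysate comes from COS7 cells expressing LAP1 and is applied at 0.3 µg/mL; score merges spot fluorescence near 667 nm with signal-to-noise over triplicate slides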
Sam68 (KHDRBS1) = test: Sam68 small-molecule binders, primary screen, biochemical, small-molecule microarray, 635 nm fluorescence (AID 1125); conditions: small-molecule microarray binding, higher = more signal;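 also: score merges 667 nm channel intensity with signal to noise over triplicate slides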
[17] = test system: Chordin-like protein 2 (CHRDL2); test: CHRDL2 small-molecule binders, primary screen, biochemical, small-molecule microarray, 635 nm fluorescence (AID 1126); conditions: small-molecule microarray binding, fluorescence 635 nm; higher = more signal;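 also: printed compound slides probed with Chrdl2 protein at 4 µg/mL for 1 h at 4 C; score merges 667 nm emission intensity with signal to noise over three replicate slides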
[18] = target: Concanavalin-A (Canavalia ensiformis) (UniProt P02866); test: ConA small-molecule binders, primary screen, artefact control for SMM control protein annotation, biochemical, small-molecule microarray, Alexa647 label, 635 nm (AID 1127); conditions: ConA-A647 binding fluorescence, higher = more signal;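 also: z combines 667 nm emission intensity with signal-to-noise across three replicate slides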
Concanavalin-A (Canavalia ensiformis), sequence (P02866 whole entry, looked up): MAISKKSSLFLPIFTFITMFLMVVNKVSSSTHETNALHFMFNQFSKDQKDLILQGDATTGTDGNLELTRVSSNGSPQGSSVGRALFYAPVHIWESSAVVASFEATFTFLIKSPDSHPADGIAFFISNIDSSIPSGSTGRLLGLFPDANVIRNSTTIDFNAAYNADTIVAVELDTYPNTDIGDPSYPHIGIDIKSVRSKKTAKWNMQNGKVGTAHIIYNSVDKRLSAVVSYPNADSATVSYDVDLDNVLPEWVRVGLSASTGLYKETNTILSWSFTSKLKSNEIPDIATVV

## C[N+](C)(C)CCCC[C@@H]1NC(=O)[C@@H]2C[C@H](C(=O)NCCCCCCNC(=O)CS)[C@H](c3cccc(OCCO)c3)N2C1=O
[1]
  composite z-score: -0.568
[2]
  z-score: -0.154
[3]
  composite z-score: 0.382
[4]
  composite z-score: -0.485
[5]
  composite z-score: -0.467
[6]
  composite z-score: -0.233
[7]
  composite z-score: -0.0553
[8]
  composite z-score: -0.331
[9]
  composite z-score: 0.567
[10]
  composite z-score: 2.15
Albumin (Bos taurus)
  composite z-score: -0.658
[11]
  composite Z-score: 0.802 (inactive)
[12]
  composite z-score: -0.0984
[13]
  composite z-score: -0.174
[14]
  composite z-score: 0.332
[15]
  composite z-score: 1.04
[16]
  composite z-score: 0.264
Sam68 (KHDRBS1)
  composite z-score: 0.129
[17]
  composite z-score: 0.393
[18]
  composite z-score: -0.258

## C=CC[C@]1(C(=O)O)N=C(c2ccc(OCCCO)cc2)O[C@H]1c1ccccc1CN=[N+]=[N-]
[1]
  composite z-score: -0.907
[2]
  z-score: -0.439
[3]
  composite z-score: -0.46
[4]
  composite z-score: 0.371
[5]
  composite z-score: 0.939
[6]
  composite z-score: -0.0977
[7]
  composite z-score: -0.0209
[8]
  composite z-score: -0.0554
[9]
  composite z-score: 0.371
[10]
  composite z-score: -0.445
Albumin (Bos taurus)
  composite z-score: 0.659
[11]
  composite Z-score: 0.168 (inactive)
[12]
  composite z-score: -0.0447
[13]
  composite z-score: -0.157
[14]
  composite z-score: 0.876
[15]
  composite z-score: 1.23
[16]
  composite z-score: -0.201
Sam68 (KHDRBS1)
  composite z-score: -0.103
[17]
  composite z-score: 0.0037
[18]
  composite z-score: 0.0681

## COC(=O)[C@@]1(Cc2ccc(OC)cc2)[C@H]2c3cc(C(=O)N4CCCC4)n(CCN4CCOCC4)c3C[C@H]2CN1C(=O)c1ccccc1
[1]
  composite z-score: 1.04
[2]
  z-score: -0.882
[3]
  composite z-score: 0.285
[4]
  composite z-score: 1.55
[5]
  composite z-score: 1.21
[6]
  composite z-score: 1.19
[7]
  composite z-score: 2.65
[8]
  composite z-score: 2.75
[9]
  composite z-score: 0.934
[10]
  composite z-score: 0.609
Albumin (Bos taurus)
  composite z-score: 1.06
[11]
  composite Z-score: 1.42 (inactive)
[12]
  composite z-score: 1.72
[13]
  composite z-score: 1.05
[14]
  composite z-score: 0.87
[15]
  composite z-score: 3.42
[16]
  composite z-score: 0.94
Sam68 (KHDRBS1)
  composite z-score: 1.29
[17]
  composite z-score: 0.265
[18]
  composite z-score: 0.991

## COC(=O)[C@@]1(Cc2ccc(OC)cc2)[C@H]2c3cc(C(=O)N4CCCC4)n(CCc4ccccn4)c3C[C@H]2CN1C(=O)c1ccccc1
[1]
  composite z-score: -0.091
[2]
  z-score: -0.216
[3]
  composite z-score: -0.694
[4]
  composite z-score: 1.34
[5]
  composite z-score: 0.61
[6]
  composite z-score: 0.164
[7]
  composite z-score: 1.23
[8]
  composite z-score: 1.22
[9]
  composite z-score: 0.432
[10]
  composite z-score: 0.329
Albumin (Bos taurus)
  composite z-score: 0.348
[11]
  composite Z-score: 0.868 (inactive)
[12]
  composite z-score: 0.268
[13]
  composite z-score: 0.0746
[14]
  composite z-score: 0.862
[15]
  composite z-score: 3.52
[16]
  composite z-score: 0.425
Sam68 (KHDRBS1)
  composite z-score: -0.724
[17]
  composite z-score: -0.236
[18]
  composite z-score: 0.949

## COc1ccc(C(O)C2C=CC3C(=O)N(c4ccccc4)C(=O)C3N2Nc2ccccc2)c2ccccc12 (stereo not given)
[1]
  composite z-score: -0.34
[2]
  z-score: -1.91
[3]
  composite z-score: -0.608
[4]
  composite z-score: 1.25
[5]
  composite z-score: 0.851
[6]
  composite z-score: -0.0792
[7]
  composite z-score: -0.218
[8]
  composite z-score: 0.941
[9]
  composite z-score: 0.814
[10]
  composite z-score: 0.93
Albumin (Bos taurus)
  composite z-score: 0.705
[11]
  composite Z-score: 0.0542 (inactive)
[12]
  composite z-score: 0.19
[13]
  composite z-score: -0.0528
[14]
  composite z-score: 0.522
[15]
  composite z-score: 1.97
[16]
  composite z-score: 0.0206
Sam68 (KHDRBS1)
  composite z-score: -0.309
[17]
  composite z-score: -0.841
[18]
  composite z-score: 0.69
